Measured values taken from PubChem BioAssay AID687009 (National Center for Advancing Translational Sciences (NCATS), 2013).
Inconclusive results are not listed. The source made the active and inactive calls. The call rests on the fitted dose curve; in most records, active means well fitted curve in the direction sought with a large enough effect; inconclusive means small, poorly fitted or top-dose-only effect, or another doubt; inactive means no such curve, though single readings can be large or run the other way.

Molecular target: Lysine-specific histone demethylase 1A (Homo sapiens) (UniProt O60341)
Assay: qHTS Assay for Inhibitors of Human Jumonji Domain Containing 2E (JMJD2E): Counterscreen with LSD1
Details: Amplex Red/HRP fluorescence; series mostly up to 57.1 µM; activity, negative = inhibition: at the top concentration
Description: The fine interplay among methylation states of several lysine residues on the tails of histone proteins is a major determinant of the transcriptional state of the associated DNA coding regions and is commonly referred to as the histone code. Histone lysine demethylases catalyze the removal of methyl groups from methylated lysine sidechains on histones H3 and H4, thus antagonizing the reactions catalyzed by histone lysine methyltransferases. […] In search for novel inhibitors of JMJD2E demethylase, a member of the largest set of histone demethylases belonging to the Fe(II) and 2-oxoglutarate oxygenase (2OG) superfamily, we performed a quantitative high-throughput screen (Inglese 2006) by using an assay which utilizes a trimethylated peptide substrate corresponding to a fragment of histone H3 (sequence ARKme3STGGK) with detection of the formaldehyde co-product in real time by a formaldehyde dehydrogenase (FDH) coupled reaction. FDH catalyzes oxidation of formaldehyde to formic acid with the concomitant reduction of the non-fluorescent beta-nicotinamide adenine dinucleotide hydrate (NAD+) cofactor to the fluorescent NADH co-product. Compounds that were validated hits were screened against the histone LSD1 histone demethylase. […] NIH Chemical Genomics Center [NCGC] NIH Molecular Libraries Probe Centers Network [MLPCN] MLPCN Grant: MH084681 Assay Submitter (PI): Udo Oppermann, Structural Genomics Consortium, University of Oxford
The assay was performed in a buffer containing 10 mM HEPES, Na pH 7.5, 5 mM MgCl2, 50 mM KCl, 0.01% Nonidet P-40, and 0.1% BSA. LSD1 was sourced from BPS Bioscience (Cat. No. 50100, San Diego, CA) and the substrate peptide was synthesized and purified by Tufts University Core Facilities (Boston, MA). Reagents (3 microL) containing either buffer-only (inhibited control) or LSD1 (120 nM) were dispensed into a 1,536-well Aurora black solid bottom cycloolefin plate (see Table 1 for protocol steps). Compounds (23 nL) were transferred via Kalypsys pintool equipped with a 1,536-pin array. The plate was incubated for 10 min at room temperature, followed by the addition of 1 microL 4 X substrate (10 mM HEPES, pH 7.5, 8 U/mL HRP, 800 µM Amplex Red, and 200 microM H3K4Me2 peptide [Sequence H-ARTXQTARKSTGGKAPRKQLA-NH2, where X = Nepsilon,Nepsilon-dimethyl-L-lysine]) to start the reaction. The plate was then centrifuged at 1,000 rpm for 15 seconds, and the fluorescence intensity was recorded on a ViewLux High-throughput CCD imager (Perkin-Elmer) using standard TAMRA optics (525 nm excitation and 598 nm emission). The plate was then incubated for 30 min at room temperature, and a second read on the ViewLux was performed. The fluorescence intensity difference over the 30 min was used to calculate the respective reaction rate for each well.

SMILES	activity, negative = inhibition	Potency
O=C(O)c1ccc(O)c2ncc(-c3cccc(N4CCOCC4)c3)cc12	-17.8% (inactive)	–
CN(C)CCCN1CCCN(C(=O)c2cccc(-c3cc(O)c4ncccc4c3)c2)C1	–	10.8 µM (active)
CN1CCN(C(=O)c2ccc(-c3cnc4c(O)ccc(C(=O)O)c4c3)cc2)CC1	-15.6% (inactive)	–
CN(C)CCCNC(=O)c1ccc(-c2cnc3c(O)ccc(C(=O)O)c3c2)cc1	-17.5% (inactive)	–
O=C(O)c1ccc(O)c2ncc(C3CCNCC3)cc12	-15% (inactive)	–
O=C(O)c1ccnc2c(O)cccc12	-19% (inactive)	–
O=C(O)c1ccc(O)c2ncccc12	-17% (inactive)	–
O=C(O)c1ccc(O)c2ncc(-c3ccc(C(=O)N4CCNCC4)cc3)cc12	-16.8% (inactive)	–
O=C(O)c1ccc(O)c2ncc(-c3ccc(N4CCOCC4)cc3)cc12	-20.2% (inactive)	–
NC(=O)c1ccnc2c(O)cccc12	-17.5% (inactive)	–
